ELG1 repair inh: blocks ELG1-dependent DNA repair in HEK293T cells. HEK293T ELG1-luciferase reporter, luminescence, 16 h; DNA damage induced by 5-fluorouridine. Potency, µM (top dose mostly 46.1 µM), most hits filed as inhibitors. actives 2.3% (n = 330,000); also: nearly all actives have a fitted effect of over 55% in size
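Step one: seed 2,000 cells per well. Step two: pin-transfer compound or DMSO alongside 5-fluorouridine. Step three: incubate 16 hr, 37 °C, 5% CO2. Step four: add ONE-Glo, wait 30 min, read luminescence.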
IDH1 R132H inh: human IDH1 R132H inhibition. O75874. IDH1-R132H enzyme, NADPH consumption, diaphorase/resazurin fluorescence. Potency, µM (highest dose often 76.6 µM), actives largely listed as inhibitors. actives 0.093% (n = 390,000); also: nearly all actives have a fitted effect of over 65% in size
Target sequence (O75874 whole entry R132H, stated change not applied): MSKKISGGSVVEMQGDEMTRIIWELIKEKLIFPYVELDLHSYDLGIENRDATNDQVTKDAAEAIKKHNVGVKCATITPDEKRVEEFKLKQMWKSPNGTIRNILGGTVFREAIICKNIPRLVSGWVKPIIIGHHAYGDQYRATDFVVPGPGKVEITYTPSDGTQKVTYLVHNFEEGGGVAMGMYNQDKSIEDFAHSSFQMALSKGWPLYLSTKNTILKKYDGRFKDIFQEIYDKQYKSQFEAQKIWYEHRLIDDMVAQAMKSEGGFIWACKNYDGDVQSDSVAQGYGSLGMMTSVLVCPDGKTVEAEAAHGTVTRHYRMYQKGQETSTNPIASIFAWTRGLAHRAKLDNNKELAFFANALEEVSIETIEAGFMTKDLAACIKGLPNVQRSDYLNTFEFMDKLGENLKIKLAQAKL
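IDH1-R132H (0.5 ug/mL dispensed) in pH 7.5 Tris buffer was preincubated 30 min with compound, then given a substrate mix of 0.016 mM NADPH and 2 mM alpha-KG for 80 min at room temperature; remaining NADPH was read by diaphorase/resazurin fluorescence.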
Nrf2 block: Nrf2 pathway inhibition; A549 ARE-Fluc reporter, luciferase luminescence, 18-24 h; Potency, µM (highest dose often 46 µM), most hits filed as inhibitors; actives 2.1% (n = 360,000); also: nearly all actives have a fitted effect of over 60% in size
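Nrf2 function is reported as luminescence of an ARE-controlled luciferase in A549 cells. Compounds were tested at several concentrations, and a CellTiter-Fluor read on the same wells flagged cytotoxicity.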
A549 tox: kills or reduces viability of A549 cells in Nrf2 counter-screen; A549 ARE-Fluc cells, CellTiter-Fluor viability, 18-24 h; Potency, µM (highest dose often 46 µM), hits mostly inhibitors; actives 0.16% (n = 390,000); AID 504648
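Cytotoxicity counterscreen: CellTiter-Fluor fluorescence was measured in A549 ARE_Fluc cells after 18-24 h of compound exposure in a concentration series. The subsequent BugLite luminescent read reports ARE-luciferase activity.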
Nrf2 ARE act: Nrf2 pathway activation; actives 0.31% (n = 410,000); AID 624171; Potency, µM (titrated, usually from 46.1 µM), usual class: activators; AREc32 ARE-luciferase reporter (MCF7-derived line), luminescence, 24 h; also: nearly all actives have a fitted effect of over 65% in size
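ARE activation measured as luciferase luminescence (Steady-Glo, 30 min RT) in AREc32_Fluc cells after 24 hr compound exposure at 37 deg C, 5% CO2; cells seeded overnight at 1000/well in OPTI-MEM, 5% FBS.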
ELG1 FLuc counter: luciferase inhibition in cell-free luciferin readout for ELG1 hits. shares compounds with ELG1 repair inh. cell-free firefly luciferase luminescence counter-screen, ViewLux. Potency, µM (doses to about 46.1 µM), usual class: inhibitors. actives 3% (n = 350). AID 624247
ELG1-Luc inh: human ELG1 repair inhibition, luciferase-tagged ELG1 confirmation. Potency, µM (series often up to 46.1 µM), most hits filed as inhibitors. shares compounds with ELG1 repair inh. AID 624248. actives 68% (n = 670). HEK293T ELG1-luciferase levels, luminescence; cells co-treated with 5-fluorouridine; also: nearly all actives have a fitted effect of over 55% in size
ELG1 MMS Luc: inhibits ELG1-dependent repair under MMS stimulation in HEK293T cells; actives 53% (n = 670); Potency, µM (highest dose often 46.1 µM), most hits filed as inhibitors; HEK293T luciferase-tagged ELG1 level, MMS stimulated; shares compounds with ELG1 repair inh; AID 624249; also: nearly all actives have a fitted effect of over 60% in size
ELG1 5FU viab: confirmation of ELG1 repair inhibitors: viability with 5FU; shares compounds with ELG1 repair inh; cell viability with 5-FU, ELG1-dependent repair; Potency, µM (highest dose often 46.1 µM), most hits filed as cytotoxic; 670 tested, under 10 active; AID 624250;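 also: ELG1-luc HEK293T cells cotreated with 5-fluorouridine at 10 µM final; viability measured 16 h after compound addition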
ELG1 MMS viab: confirmation of ELG1 repair inhibitors: viability with MMS | shares compounds with ELG1 repair inh | Cell viability with MMS, ELG1-dependent DNA repair | AID 624251 | Potency, µM (titrated, usually from 46.1 µM), usual class: cytotoxic | actives 33% (n = 670);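 also: ELG1-luc HEK293T cells co-treated with 10 µM MMS; viability read 16 h after compound addition; nearly all actives have a fitted effect of over 60% in size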
Cell viab unstim: unstimulated viability counter-screen for ELG1 repair hits; shares compounds with ELG1 repair inh; cell viability counter-screen, unstimulated, luminescence; Potency, µM (highest dose often 45.9 µM), actives largely listed as cytotoxic; actives 8% (n = 900); AID 624252;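 also: compound exposure lasted 16 hours before reading; nearly all actives have a fitted effect of over 55% in size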
FLuc enzyme: inhibits purified firefly luciferase, counter-screen for ELG1 hits | Potency, µM (top dose mostly 57.5 µM), actives largely listed as inhibitors | purified firefly luciferase, luminescence counter-screen | AID 624253 | actives 10% (n = 350) | shares compounds with ELG1 repair inh
A number is an active result; - = inactive; ? = inconclusive; . = no result shown. Rows were chosen to be rich in hits. Some 3.8% of all compounds tested hit in one or more screens of this group. Calls follow the shape of the dose curve; as a rule, active = well fitted curve in the direction sought with a large enough effect; inconclusive = small, poorly fitted or top-dose-only effect, or another doubt; inactive = no such curve, though single readings can be large; an effect the other way counts as inactive or inconclusive.

SMILES | ELG1 repair inh | IDH1 R132H inh | Nrf2 block | A549 tox | Nrf2 ARE act | ELG1-Luc inh | ELG1 MMS Luc | ELG1 5FU viab | ELG1 MMS viab | Cell viab unstim | others
NC(=O)COC(=O)CCCSc1nc2ccccc2s1 | - | - | ? | - | - | . | . | . | . | .
COc1ccccc1NC(=O)c1ccc(CSc2ccccc2)o1 | - | - | - | - | - | . | . | . | . | .
CCN(CC)C(=O)c1ccc2c3c(cccc13)C(=O)N(CCc1ccc(OC)c(OC)c1)C2=O | 4.6µM | - | ? | - | - | 11µM | 10µM | ? | 22µM | 25µM
COc1cccc(CNC(=O)C2CCCN(c3nn4c(=O)cc(C)nc4s3)C2)c1 (stereo not drawn) | ? | - | - | - | - | . | . | . | . | - | ELG1 FLuc counter=-;FLuc enzyme=-
Cc1cc(C(=O)CSc2nc(N)cc(=O)[nH]2)c(C)n1-c1ccc(OC(F)F)cc1 | ? | - | 18µM | - | - | - | 1.6µM | - | 1.6µM | ?
CC1CCc2c(sc(NC(=O)Cn3nnc(-c4ccc(C(F)(F)F)cc4)n3)c2C#N)C1 (stereo not drawn) | . | . | - | - | - | . | . | . | . | .
CCn1cc(C(=O)NCC(OC)OC)c(=O)c2cc(S(=O)(=O)N3CCC(C)CC3)ccc21 | 2.59µM | - | ? | - | - | 15.8µM | 15.8µM | - | ? | 15.8µM
COC(=O)C1C(=O)C=C(N2CCOCC2)CC1(C)C (stereo not drawn) | 4.11µM | - | - | - | - | - | - | - | - | -
O=c1c2ccccc2oc2ccc(-c3ccoc3)cc12 | . | . | . | . | . | . | . | . | . | ?
COc1cccc(-n2nnnc2SCC(=O)Nc2nc3c(s2)CCCC3)c1 | ? | - | - | - | - | . | . | . | . | .
N#Cc1cc2cc3c(cc2nc1SCC(=O)N1CCOCC1)OCO3 | ? | - | ? | - | - | . | . | . | . | - | ELG1 FLuc counter=-;FLuc enzyme=-
COc1cc2c(C#CCCO)c(-c3ccsc3)oc(=O)c2cc1OC | ? | - | ? | - | - | 6.29µM | 7.92µM | - | - | ? | ELG1 FLuc counter=-;FLuc enzyme=-
NN=C1c2cc(S(=O)(=O)NCCO)ccc2-c2ccc(S(=O)(=O)NCCO)cc21 | . | . | - | - | . | . | . | . | . | .
CC(NC(=O)C1CCCC1)C1CC2CCC1C2 (stereo not drawn) | 4.11µM | - | ? | - | - | - | ? | - | - | -
COc1ccc(S(=O)(=O)NCCc2nnc3ccc(SCC(=O)Nc4nc(C)cs4)nn23)cc1 | - | - | - | - | - | - | - | - | - | - | ELG1 FLuc counter=-;FLuc enzyme=-
COc1ccc(-c2nc3ncccc3o2)cc1NC(=O)c1cccs1 | - | - | - | - | - | . | . | . | . | .
Cc1ccc2nsnc2c1S(=O)(=O)N(Cc1cc2cccc(C)c2[nH]c1=O)CC1CCCO1 (stereo not drawn) | 2.3µM | - | - | - | - | ? | 7.9µM | - | - | ?
CC(C)(C)OC(=O)N1CCC(c2c(C(=O)NCc3cccc(Cl)c3)cnn2-c2ccc(F)cc2)CC1 | . | - | - | - | - | . | . | . | . | .
CC(C)(C)OC(=O)NCc1ccc(NC(=O)c2nc[nH]c2C(=O)NCCCCCCNC(=O)c2[nH]cnc2C(=O)Nc2ccc(CNC(=O)OC(C)(C)C)cc2)cc1 | 2.3µM | - | - | - | - | 1.1µM | 25µM | ? | ? | ?
Cc1c(Cc2ccccc2)c(=O)oc2cc(OCC(=O)N3CCC(C(N)=O)CC3)ccc12 | 0.82µM | - | - | - | - | ? | 28µM | ? | 25µM | - | ELG1 FLuc counter=-;FLuc enzyme=?
COc1cccc(C(=O)NCC(c2ccc(N(C)C)cc2)N2CCOCC2)c1OC (stereo not drawn) | . | - | . | - | - | . | . | . | . | .

Screening data (PubChem)
